{"source": "PubChem BioAssay AID463193", "about": "(University of Pittsburgh Molecular Library Screening Center, 2010)", "note": "About 1,900 (1%) of roughly 190,000 compounds were called active. This is one part of a sample in which actives are shown more often than they occur.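 Rule for the calls: active = percentage of spot-positive cells more than 3 SD above its plate mean, without a fluorescence outlier flag or 80% toxicity; inconclusive = no clear call, values can overlap the other calls; inactive = the rest.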", "data": [{"assay": "GFP-LC3 puncta formation changes – imaging, high-content, MEF GFP-LC3, primary screen (AID 463193);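 for % cells with GFP-LC3 spots: spot-positive cell cutoff set from DMSO-treated cells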;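 for toxicity: cell loss after 18 h compound exposure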", "details": "autophagy, at 10 µM; % cells with GFP-LC3 spots: stronger effect = higher value; toxicity: measured here: cell loss, nuclei count", "units": {"toxicity": "%"}, "values": [{"molecule": "Cn1c(SCC(=O)N2CCCc3ccccc32)nc2ccccc2c1=O", "% cells with GFP-LC3 spots": "11.1% (active)", "toxicity": 28.2}, {"molecule": "O=C(CCn1c(=O)[nH]c2ccccc2c1=O)NCCCN1CCN(c2cccc(Cl)c2)CC1", "% cells with GFP-LC3 spots": "7.4% (inactive)", "toxicity": 9.47}, {"molecule": "COc1ccc(CC(=O)Nc2ccc(C(=O)NC(C)(C)C)cc2)cc1", "% cells with GFP-LC3 spots": "6.06% (inactive)", "toxicity": -0.0115}, {"molecule": "CCCc1[nH]nc2c1C(C1CC=CCC1)C(C#N)=C(N)O2", "note": "(configuration not stated)", "% cells with GFP-LC3 spots": "8.01% (inactive)", "toxicity": 13}, {"molecule": "Nc1[nH]c(=S)nc2nc(-c3ccccc3)c(-c3ccccc3)nc12", "% cells with GFP-LC3 spots": "14.2% (inactive)", "toxicity": 22.7}, {"molecule": "Cc1cc([N+](=O)[O-])nn1CCCC(=O)Nc1cccnc1Cl", "% cells with GFP-LC3 spots": "8.6% (inactive)", "toxicity": 1.08}, {"molecule": "c1cc(-n2cnnn2)ccc1NC1=NCCC1", "% cells with GFP-LC3 spots": "12.1% (active)", "toxicity": -6.55}, {"molecule": "Cc1nn(CC(=O)Nc2ccc(C#N)cc2)c(C)c1[N+](=O)[O-]", "% cells with GFP-LC3 spots": "2.1% (inactive)", "toxicity": 9.5}, {"molecule": "CCCN1CC=C2C(C#N)=C(N)C(C#N)(C#N)C(c3cc(OC)ccc3OC)C2C1", "note": "(configuration not stated)", "% cells with GFP-LC3 spots": "99.7% (active)", "toxicity": 9.7}, {"molecule": "Cc1ccc(CC(=O)Nc2cccc(C#N)c2)cc1", "% cells with GFP-LC3 spots": "1.19% (inactive)", "toxicity": -8.28}, {"molecule": "Cc1ncoc1C(=O)NCCC(c1ccccc1)c1ccccc1", "% cells with GFP-LC3 spots": "18% (inactive)", "toxicity": 11.5}, {"molecule": "C/C(=N/Nc1ccc(Cl)cc1)c1cnnc(-c2ccccc2)n1", "% cells with GFP-LC3 spots": "45.6% (active)", "toxicity": -1.98}, {"molecule": "Cc1ccc(S(=O)(=O)N2CCCC2C(=O)OCc2nc3sc(C)c(C)c3c(=O)[nH]2)cc1", "note": "(configuration not stated)", "% cells with GFP-LC3 spots": "7.41% (inactive)", "toxicity": 2.2}, {"molecule": "CCc1ccc2c(c1)cc(CN(C(=S)Nc1ccccc1Cl)C1CC1)c1nnnn12", "% cells with GFP-LC3 spots": "19.7% (active)", "toxicity": 11.8}, {"molecule": "O=C1CCCN1CCCNC(=S)Nc1ccc(F)c(Cl)c1", "% cells with GFP-LC3 spots": "9.25% (inactive)", "toxicity": 10.7}, {"molecule": "CCC(=O)Nc1cc(C(F)(F)F)ccc1N1CCCC1", "% cells with GFP-LC3 spots": "0.264% (inactive)", "toxicity": -3.5}, {"molecule": "O=C(c1ccc(-n2cnnn2)cc1)N1CCN(C(c2ccccc2)c2ccccc2)CC1", "% cells with GFP-LC3 spots": "1.42% (inactive)", "toxicity": 13.6}, {"molecule": "O=C(c1cccc(C(=O)N2CCc3ccccc32)n1)N1CCc2ccccc21", "% cells with GFP-LC3 spots": "7.33% (inactive)", "toxicity": 25.5}, {"molecule": "Cc1nc([N+](=O)[O-])c(NCCCO)n1Cc1ccccc1", "% cells with GFP-LC3 spots": "43.4% (inactive)", "toxicity": 4.77}, {"molecule": "CC(=O)c1sc(NC(=O)CCCOc2ccccc2C)nc1C", "% cells with GFP-LC3 spots": "7.71% (inactive)", "toxicity": 7.95}, {"molecule": "CCOc1cccc(OCCCOc2cccc3cccnc23)c1", "% cells with GFP-LC3 spots": "3.63% (inactive)", "toxicity": -4.48}, {"molecule": "CCN(CC)S(=O)(=O)c1cc([N+](=O)[O-])ccc1N=Nc1c(O)n(C)c2ccccc12", "% cells with GFP-LC3 spots": "39.2% (active)", "toxicity": 2.86}, {"molecule": "COc1ccc(N2CCN(C(c3cc4ccc(C)cc4[nH]c3=O)c3nnnn3C3CCCC3)CC2)cc1", "note": "(configuration not stated)", "% cells with GFP-LC3 spots": "5.85% (inactive)", "toxicity": -3.74}, {"molecule": "Cc1cccn2c(=O)c(/C=C3\\SC(=S)N(CC(C)C)C3=O)c(NCCCOC(C)C)nc12", "% cells with GFP-LC3 spots": "83.5% (active)", "toxicity": 1.08}, {"molecule": "CSc1nc2ccccc2cc1/C=C(\\C#N)c1ccc(Cl)cc1Cl", "% cells with GFP-LC3 spots": "26.9% (active)", "toxicity": 3.92}, {"molecule": "Cc1ccc(Nc2nnc(SCc3ccccc3)s2)cc1", "% cells with GFP-LC3 spots": "12.4% (inactive)", "toxicity": -2.65}, {"molecule": "COc1ccc(C(=O)OCC(=O)NCC2CCCO2)cc1[N+](=O)[O-]", "note": "(configuration not stated)", "% cells with GFP-LC3 spots": "3.86% (inactive)", "toxicity": 1.61}, {"molecule": "CCn1c(=N)c(C(=O)NCCCOC)cc2c(=O)n3cccc(C)c3nc21", "% cells with GFP-LC3 spots": "6.38% (inactive)", "toxicity": 16.3}, {"molecule": "c1ccc(C2c3[nH]c4ccccc4c3CCN2Cc2cccn2-c2cccnc2)nc1", "note": "(configuration not stated)", "% cells with GFP-LC3 spots": "1.12% (inactive)", "toxicity": -2.12}, {"molecule": "Cc1ccc(NC(=O)CN2CCCCC2)c2c1CC(C)(C)O2", "% cells with GFP-LC3 spots": "4.85% (inactive)", "toxicity": -23.6}, {"molecule": "CCOc1ccc(CN2CCN(Cc3ccc(C)o3)CC2CCO)cc1", "note": "(configuration not stated)", "% cells with GFP-LC3 spots": "0.14% (inactive)", "toxicity": -9.23}, {"molecule": "Cc1ccc(-n2c(C)cc(/C=N/Nc3ccc([N+](=O)[O-])cn3)c2C)c(C)c1", "% cells with GFP-LC3 spots": "52% (active)", "toxicity": -31.7}, {"molecule": "CCNC(=O)COc1cc(C)c(Br)c(C)c1", "% cells with GFP-LC3 spots": "22.5% (inactive)", "toxicity": 9.49}, {"molecule": "Cn1cc(-c2ccccc2)cc(C#N)c1=O", "% cells with GFP-LC3 spots": "1.72% (inactive)", "toxicity": 2.28}, {"molecule": "COc1ccc(OC)c(C(=O)c2ccc(C(=O)N3CCN(Cc4csc(C)n4)CC3)cc2)c1", "% cells with GFP-LC3 spots": "1.64% (inactive)", "toxicity": 6.76}, {"molecule": "S=C(NCc1cccnc1)Nc1ccc(Cl)cc1Cl", "% cells with GFP-LC3 spots": "1.61% (inactive)", "toxicity": 10}, {"molecule": "Cc1ccc(Nc2nc(CSc3nnnn3-c3ccccc3)cc(=O)[nH]2)cc1", "% cells with GFP-LC3 spots": "3.58% (inactive)", "toxicity": 2.22}, {"molecule": "CCOC(=O)N1CCN(C(=O)c2ccccc2N(Cc2ccccc2)S(=O)(=O)c2ccc(OC)cc2)CC1", "% cells with GFP-LC3 spots": "19.1% (inactive)", "toxicity": 5.8}, {"molecule": "COc1cc2c(cc1OC)CC1(CCCCC1)N=C2", "% cells with GFP-LC3 spots": "0.564% (inactive)", "toxicity": -2.01}, {"molecule": "C/C(=N/O)c1ccc(N2C(=O)C3C4C=CC(C3C2=O)C2C3C(=O)N(c5ccc(/C(C)=N/O)cc5)C(=O)C3C42)cc1", "note": "(configuration not stated)", "% cells with GFP-LC3 spots": "11.7% (inactive)", "toxicity": 14.4}, {"molecule": "O=C(CS(=O)(=O)c1ccccc1)Nc1ccc(S(=O)(=O)Nc2ccccn2)cc1", "% cells with GFP-LC3 spots": "0.85% (inactive)", "toxicity": 0.1}]}]}
